Laboratory results as given in PubChem BioAssay (Tox21).
Where “and” joins values, the source holds several entries; their conditions need not be identical. Equal entries are not always repeated. Records with an inconclusive call do not appear. Where a structure was tested more than once in an assay, its records may differ in their call. Calls of active or inactive are those of the source. Unless noted, calls follow the shape of the dose curve; as a rule, active = well fitted curve in the direction sought with a large enough effect in the repeat runs; inconclusive = weak or mixed curves; inactive = no such curve, though single readings can be large; an effect the other way counts as inactive or inconclusive.

Legend:
[1] = qHTS assay for identifying genotoxic compounds that show differential cytotoxicity against isogenic chicken DT40 cell lines with known DNA damage response pathways - wild type cell line (AID 743012); also: nearly all actives have a fitted effect of over 60% in size; also: potency is read from the fitted curve at half-maximal effect
Outline: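 First, wild type DT40 cells were plated at 300 per well and equilibrated about 0.5 h at 37 C/5% CO2. Next, compounds in DMSO were added and exposure lasted 40 h. Finally, CellTiter-Glo was added for 30 min at room temperature and luminescence recorded.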

[2] = qHTS assay for identifying genotoxic compounds that show differential cytotoxicity against isogenic chicken DT40 cell lines with known DNA damage response pathways - Rev3 mutant cell line (AID 743014); also: nearly all actives have a fitted effect of over 55% in size; also: potency is read from the fitted curve at half-maximal effect
[3] = qHTS assay for identifying genotoxic compounds that show differential cytotoxicity against isogenic chicken DT40 cell lines with known DNA damage response pathways - Rad54/Ku70 mutant cell line (AID 743015); also: nearly all actives have a fitted effect of over 60% in size; also: potency is read from the fitted curve at half-maximal effect
[4] = qHTS assay to identify small molecule antagonists of the androgen receptor (AR) signaling pathway - cell viability counter screen (AID 743033; also: nearly all actives have a fitted effect of over 45% in size; also: potency is read from the fitted curve at half-maximal effect)
[5] = qHTS assay to identify small molecule antagonists of the androgen receptor (AR) signaling pathway using the MDA cell line - cell viability counter screen (AID 743041; also: nearly all actives have a fitted effect of over 45% in size; also: potency is read from the fitted curve at half-maximal effect)
Outline: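 MDA-kb2 AR-luc human breast carcinoma cells (MMTV-luciferase, AR/GR responsive) were treated with compounds plus R1881 agonist for 16 h at 37 °C. Viability was read as CellTiter-Fluor fluorescence in the same wells as the reporter assay.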

[6] = qHTS assay to identify small molecule antagonists of the thyroid receptor (TR) signaling pathway - cell viability counter screen (AID 743064); also: nearly all actives have a fitted effect of over 50% in size; also: potency is read from the fitted curve at half-maximal effect
Outline: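 In-well cytotoxicity read by CellTiter-Fluor (30 min, 37 C) following 23.5 h exposure of GH3 cells bearing a TRE-luciferase sensor. Compounds were added alongside 1 nM (final) T3 to drive TR transactivation.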

[7] = qHTS assay to identify small molecule antagonists of the thyroid receptor (TR) signaling pathway (AID 743065); also: nearly all actives have a fitted effect of over 55% in size; also: potency is read from the fitted curve at half-maximal effect
Outline: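 GH3.TRE-Luc rat pituitary cells carrying two TR response elements driving luciferase were plated for 4 h, given compound plus 1 nM T3 (final), and incubated 23.5 h at 37 C. ONE-Glo luminescence measured reporter inhibition; CellTiter-Fluor fluorescence tracked cytotoxicity.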

[8] = test system: thyroid hormone receptor (rat, GH3 cells); assay: qHTS assay to identify small molecule agonists of the thyroid receptor (TR) signaling pathway (AID 743066; calls by dose curve)
[9] = qHTS assay to identify small molecule antagonists of the estrogen receptor alpha (ER-alpha) signaling pathway - cell viability counter screen (AID 743074; calls by dose curve; also: nearly all actives have a fitted effect of over 45% in size; also: potency is read from the fitted curve at half-maximal effect)
[10] = qHTS assay to identify small molecule antagonists of the estrogen receptor alpha (ER-alpha) signaling pathway using the BG1 cell line - cell viability counter screen (AID 743081);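 also: compound given together with 17beta-estradiol as the ER stimulus; nearly all actives have a fitted effect of over 45% in size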; also: potency is read from the fitted curve at half-maximal effect
Aromatase (Homo sapiens) = Aromatase (Homo sapiens) (UniProt P11511); assay: qHTS assay to identify aromatase inhibitors (AID 743083); also: nearly all actives have a fitted effect of over 55% in size; also: potency is read from the fitted curve at half-maximal effect
[11] = qHTS assay to identify small molecule antagonists of the glucocorticoid receptor (GR) signaling pathway - cell viability counter screen (AID 720693); also: nearly all actives have a fitted effect of over 55% in size
[12] = molecular target: Estrogen receptor (Homo sapiens) (UniProt P03372); assay: qHTS assay to identify small molecule antagonists of the estrogen receptor alpha (ER-alpha) signaling pathway (AID 743069; active = well fitted curve in the direction sought with a large enough effect in the signal ratio in the repeat runs, not every such curve was filed as active; the % refers to the signal ratio)
Outline: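 HEK293 cells stably carrying an ER-alpha-UAS-bla beta-lactamase reporter were pre-cultured overnight in 2% charcoal-stripped FBS medium. Test compounds in DMSO were added together with 17beta-estradiol for 18 hr at 37C. Read-out was fluorescence after 2 hr with LiveBLAzer B/G FRET substrate at room temperature.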

[13] = molecular target: Estrogen receptor (Homo sapiens) (UniProt P03372); assay: qHTS assay to identify small molecule agonists of the estrogen receptor alpha (ER-alpha) signaling pathway (AID 743075; calls by dose curve)
[14] = molecular target: Estrogen receptor (Homo sapiens) (UniProt P03372); assay: qHTS assay to identify small molecule agonists of the estrogen receptor alpha (ER-alpha) signaling pathway using the BG1 cell line (AID 743079); also: nearly all actives have a fitted effect of over 20% in size
[15] = qHTS assay to identify small molecule antagonists of the estrogen receptor alpha (ER-alpha) signaling pathway using the BG1 cell line (AID 743080; calls by dose curve;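 also: BG1 cells stimulated with 17beta-estradiol alongside compound; series mostly up to about 70 µM; nearly all actives have a fitted effect of over 25% in size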)
Outline: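 Quantitative HTS on the Tox21 10K library: BG1 cells with endogenous ER-alpha and ERE-luciferase reporter, 17beta-estradiol stimulation, 21.5 h compound exposure, luminescence endpoint with parallel fluorescence cytotoxicity counter-read.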

Measured: Potency

Sequence of Estrogen receptor (Homo sapiens) (P03372 whole entry, looked up): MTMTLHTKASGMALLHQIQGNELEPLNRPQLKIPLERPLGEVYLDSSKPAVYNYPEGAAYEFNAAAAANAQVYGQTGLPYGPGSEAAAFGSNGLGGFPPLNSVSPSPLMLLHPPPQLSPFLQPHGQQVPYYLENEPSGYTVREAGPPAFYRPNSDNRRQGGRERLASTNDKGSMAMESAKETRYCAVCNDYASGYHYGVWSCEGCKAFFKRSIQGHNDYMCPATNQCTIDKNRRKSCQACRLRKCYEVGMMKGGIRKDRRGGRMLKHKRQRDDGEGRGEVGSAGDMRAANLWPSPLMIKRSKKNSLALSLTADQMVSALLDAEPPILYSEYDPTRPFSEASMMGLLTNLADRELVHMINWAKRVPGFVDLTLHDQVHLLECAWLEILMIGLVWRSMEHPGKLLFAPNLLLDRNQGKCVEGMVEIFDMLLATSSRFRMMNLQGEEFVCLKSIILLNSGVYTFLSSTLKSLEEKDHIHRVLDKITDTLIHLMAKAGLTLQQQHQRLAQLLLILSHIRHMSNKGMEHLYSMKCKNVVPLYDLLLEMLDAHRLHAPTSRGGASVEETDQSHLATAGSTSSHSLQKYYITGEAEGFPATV
Sequence of Aromatase (Homo sapiens) (P11511 whole entry, looked up): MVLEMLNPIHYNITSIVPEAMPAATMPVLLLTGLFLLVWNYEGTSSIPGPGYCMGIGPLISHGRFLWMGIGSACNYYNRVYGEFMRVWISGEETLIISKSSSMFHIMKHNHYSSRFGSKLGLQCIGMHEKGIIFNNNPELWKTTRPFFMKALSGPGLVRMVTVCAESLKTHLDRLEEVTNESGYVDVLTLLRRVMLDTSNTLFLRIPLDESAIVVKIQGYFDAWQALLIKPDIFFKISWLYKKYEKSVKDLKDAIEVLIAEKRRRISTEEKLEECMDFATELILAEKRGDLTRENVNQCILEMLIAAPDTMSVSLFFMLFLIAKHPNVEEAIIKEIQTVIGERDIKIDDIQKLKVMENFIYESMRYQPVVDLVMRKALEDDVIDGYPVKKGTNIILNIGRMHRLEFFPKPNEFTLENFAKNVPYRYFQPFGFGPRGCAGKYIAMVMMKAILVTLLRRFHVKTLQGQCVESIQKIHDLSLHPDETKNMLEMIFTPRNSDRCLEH

CC(=O)O[C@]1(C(C)=O)CC[C@H]2[C@@H]3C=C(Cl)C4=CC(=O)[C@@H]5C[C@@H]5[C@]4(C)[C@H]3CC[C@@]21C
inactive and 19.5 µM (active): [4]
inactive and 54.4 µM (active): [6] | Aromatase (Homo sapiens)
active: [1] 13.3 µM and 12.2 µM and 19.3 µM | [2] 21.1 µM and 4.85 µM and 15.4 µM | [3] 23.7 µM and 7.69 µM and 21.7 µM | [7] 24.3 µM and 54.5 µM
inactive: [5] | [8] | [9] | [10]

Cc1cc2nc3c(=O)[nH]c(=O)nc-3n(C[C@H](O)[C@H](O)[C@H](O)CO)c2cc1C
inactive: [11] | [1] | [2] | [4] | [7] | [8] | [9]
18.8 µM (active) and inactive: [3]

CCCC(=O)O
inactive: [11] | [1] | [2] | [3] | [4] | [5] | [6] | [9] | [10] | Aromatase (Homo sapiens)

CCCCC/C=C/C=C/C=O
inactive: [11] | [4] | [5] | [8] | [9] | [10] | Aromatase (Homo sapiens)
active: [1] 19.3 µM
inactive and 17.2 µM (active): [3]
inactive and 21.7 µM (active): [2]

c1ccc(Nc2ccccc2)cc1
inactive: [11] | [3] | [4] | [5] | [6] | [9] | [10] | Aromatase (Homo sapiens)
active: [1] 61.1 µM

COc1ccc(OC)c(C(O)CNC(=O)CN)c1 (stereo not given)
inactive: [11] | [1] | [3] | [4] | [5] | [12] | [9] | [13] | [14] | [15] | [10] | Aromatase (Homo sapiens)

CNCCCC12CCC(c3ccccc31)c1ccccc12
active: [1] 10.6 µM and 6.86 µM | [2] 21.1 µM and 12.2 µM | [3] 13.3 µM and 6.86 µM | [5] 61.1 µM | [6] 11.9 µM and 4.86 µM
inactive and 49 µM (active): [9]
inactive and 30.6 µM (active): Aromatase (Homo sapiens)
inactive: [11] | [13] | [14] | [10]
inactive and 43.6 µM (active): [4]

Cc1ccc(C(=O)c2cc(O)c(O)c([N+](=O)[O-])c2)cc1
inactive and 61.1 µM (active): [6]
active: [3] 48.6 µM | [7] 68.6 µM | [10] 33.5 µM and 54.5 µM
inactive and 68.6 µM (active): [2]
inactive: [4] | [5] | [8]
